The values that follow come from PubChem BioAssay (NCATS).

Experiment [1] is described as follows: qHTS of pediatric cancer cell lines to identify multiple opportunities for drug repurposing: Primary screen for RD cells (AID 1347104). Note: nearly all actives have a fitted effect of over 55% in size. Note: potency is the fitted concentration of half-maximal effect. In short, it runs like this:
(§1)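 Primary screen of approved and investigational compounds on cells in growth media at 37 degrees C, 5% CO2. MIPE set at 11-point and NPC set at 8-point dilutions; viability scored by ATP-based luminescence at 48 hours.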
(In general: Quantitative high-throughput screening tests each substance at several concentrations.)

Experiment [2] is described as follows: qHTS of pediatric cancer cell lines to identify multiple opportunities for drug repurposing: Primary screen for MG 63 (6-TG R) cells (AID 1347105). Note: nearly all actives have a fitted effect of over 50% in size. Note: potency is the fitted concentration of half-maximal effect. In short, it runs like this:
as §1

Experiment [3] can be described thus: qHTS of pediatric cancer cell lines to identify multiple opportunities for drug repurposing: Primary screen for control Hh wild type fibroblast cells (AID 1347106).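 Note: series mostly up to about 46 µM; a drop in luminescence marks cytotoxicity and a rise apparent proliferation; nearly all actives have a fitted effect of over 55% in size.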 In short, it runs like this:
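Cells (500-1,000/well) in growth media were settled 5 h at 37 degrees C, then given compounds for 48 h. Viability was read as CellTiter-Glo luminescence. Primary runs used MIPE at 11 points (0.78 nM-46 µM) and NPC at 8 points (0.59 nM-46 µM); follow-ups used 11 points.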

Experiment [4] can be described thus: qHTS of pediatric cancer cell lines to identify multiple opportunities for drug repurposing: Primary screen for Rh30 cells (AID 1347107). Note: series mostly up to about 46 µM; nearly all actives have a fitted effect of over 75% in size. The method, boiled down: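 Viability after 48 h compound treatment at 37C, 500-1,000 cells/well, read as ATP luminescence with CellTiter-Glo. Primary screens used 11-point (MIPE, 0.78 nM-46 µM) or 8-point (NPC, 0.59 nM-46 µM) final concentrations; follow-up screens used 11-point dilutions.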

Experiment [5] can be described thus: qHTS of pediatric cancer cell lines to identify multiple opportunities for drug repurposing: Primary screen for Rh41 cells (AID 1347108). Note: nearly all actives have a fitted effect of over 70% in size. Note: potency is the fitted concentration of half-maximal effect. The method, boiled down:
as §1

Results filed as inconclusive are left out. Calls of active or inactive are those of the source. Calls come from the whole dose curve; as a rule, active = well fitted curve in the direction sought with a large enough effect; inconclusive = small, poorly fitted or top-dose-only effect, or another doubt; inactive = no such curve, though single readings can be large; an effect the other way counts as inactive or inconclusive.

As to `CCN(c1ccccc1)c1cc(NC)[n+](C)c(C)n1`, the Potency entry in experiment [1], in experiment [2], in experiment [3], in experiment [4] and in experiment [5] was “inactive” throughout.

For `NC(=O)c1cnccn1`, the Potency entry in experiment [1], in experiment [2], in experiment [3], in experiment [4] and in experiment [5] was “inactive” in each case.

Consider `COc1ccc(-c2c(-c3ccc(O)cc3O)n[nH]c2C)cc1`, for which the Potency result in experiment [1], in experiment [2] and in experiment [3] was “inactive” each time.

With `O=c1ncn2nc(Sc3ccc(F)cc3F)ccc2c1-c1c(Cl)cccc1Cl`, the Potency entry in experiment [1], in experiment [2] and in experiment [3] was “inactive” each time.

On to `Nc1ccc(S(=O)(=O)Nc2ccnn2-c2ccccc2)cc1`, for which the Potency result in experiment [1], in experiment [2], in experiment [3], in experiment [4] and in experiment [5] was “inactive” in each case.

On to `CCC(C)N(C)C(=O)c1cc2ccccc2c(-c2ccccc2Cl)n1` (stereo not given), for which the Potency entry in experiment [1], in experiment [2], in experiment [3] and in experiment [4] was “inactive” throughout.

As for `COc1ccc2nc(S(=O)Cc3ncc(C)c(OC)c3C)[nH]c2c1` (stereo not given), the Potency entry in experiment [1], in experiment [2], in experiment [3], in experiment [4] and in experiment [5] was “inactive” each time.

Regarding `Clc1cccc(Cl)c1NC1=NCCN1`, the Potency result in experiment [1], in experiment [2], in experiment [3], in experiment [4] and in experiment [5] was “inactive” in each case.

With `NC(=O)c1ccc(-c2nc(-c3ccc4c(c3)OCCO4)c(-c3ccccn3)[nH]2)cc1`, the Potency entry in experiment [1], in experiment [2] and in experiment [3] was “inactive” throughout.

On to `OC(CCN1CCCCC1)(c1ccccc1)C1CC2C=CC1C2` (stereo not given), for which the Potency entry in experiment [1], in experiment [2], in experiment [3], in experiment [4] and in experiment [5] was “inactive” in each case.

Consider `Cc1[nH]c(=O)c(C#N)cc1-c1ccncc1`, for which the Potency result in experiment [1], in experiment [2], in experiment [3], in experiment [4] and in experiment [5] was “inactive” in each case.

As for `CC(c1cc2ccccc2s1)N(O)C(N)=O` (stereo not given), the Potency result in experiment [1], in experiment [2], in experiment [3], in experiment [4] and in experiment [5] was “inactive” each time.

As for `C[C@]12CC[C@H](O)CC1=CC[C@@H]1[C@H]2CC[C@]2(C)C(c3cccnc3)=CC[C@H]12`, the Potency result in experiment [1], in experiment [2], in experiment [3], in experiment [4] and in experiment [5] was “inactive” throughout.

Regarding `COc1ccccc1-c1cccc(-c2c(O)c3cc(C#N)c(Cl)cc3[nH]c2=O)c1`, the Potency entry in experiment [1], in experiment [2], in experiment [3], in experiment [4] and in experiment [5] was “inactive” in each case.

As for `CC(=O)Oc1ccccc1C(=O)O`, the Potency result in experiment [1], in experiment [2] and in experiment [3] was “inactive” throughout.

As for `Cn1c(=O)c(F)c(Nc2ccc(I)cc2F)c2c(=O)n(C[C@@H](O)CO)cnc21`, in experiment [1], the Potency is 0.0296 µM (active). For the same molecule, in experiment [2], the Potency entry is “inactive”.

As for `COc1ccc(CC2=NN3C([C@@H](CCc4ccccc4)[C@@H](C)O)=NC(C)C3C(=O)N2)cc1OC` (stereo not given in full), the Potency entry in experiment [1], in experiment [2] and in experiment [3] was “inactive” throughout.

Regarding `NNCCc1ccccc1`, the Potency entry in experiment [1], in experiment [2], in experiment [3], in experiment [4] and in experiment [5] was “inactive” each time.

Turning to `COc1nc(-c2ccc3c(c2)OCO3)n(-c2ccc(NC(=O)CSc3ccccc3)cc2)n1`, the Potency result in experiment [1], in experiment [2], in experiment [3], in experiment [4] and in experiment [5] was “inactive” throughout.

As for `Cc1cc(SCc2sc(-c3ccc(C(F)(F)F)cc3)nc2C)ccc1OCC(=O)O`, the Potency entry in experiment [1], in experiment [2], in experiment [3] and in experiment [4] was “inactive” each time.

Turning to `CC1(C)SCCN(S(=O)(=O)c2ccc(OCC#CCO)cc2)[C@@H]1C(=O)NO`, the Potency entry in experiment [1], in experiment [2], in experiment [3], in experiment [4] and in experiment [5] was “inactive” each time.

In the case of `CCOc1cc(C(=O)Nc2ccc(Cl)c(-c3nc4ccccc4[nH]3)c2)cc(OCC)c1OCC`, the Potency in experiment [1] is 2.96 µM (active). Also, the Potency result in experiment [2] was “inactive”.

As for `NCCc1ccc(O)c(O)c1`, the Potency entry in experiment [1], in experiment [2], in experiment [3], in experiment [4] and in experiment [5] was “inactive” each time.

`O=C(C1CC1)N1CC[C@@H](Cn2c(-c3ccc(-c4ccc5occc5c4)cc3)nc3cnccc32)C1`: the Potency result in experiment [1], in experiment [2], in experiment [3], in experiment [4] and in experiment [5] was “inactive” each time.

Take `CCN(CC)CCCC(C)Nc1nc(C)cc(Nc2ccc3nc(C)cc(N)c3c2)n1` (stereo not given): the Potency result in experiment [1], in experiment [2], in experiment [3], in experiment [4] and in experiment [5] was “inactive” throughout.

For the molecule `CCCCNc1cc(C(=O)O)cc(S(N)(=O)=O)c1Oc1ccccc1`, the Potency entry in experiment [1], in experiment [2], in experiment [3], in experiment [4] and in experiment [5] was “inactive” each time.

For the molecule `C[C@H](NC(=O)Cc1cc(F)cc(F)c1)C(=O)N[C@@H]1C(=O)N(C)c2ccccc2-c2ccccc21`, the results for the Potency in experiment [1], in experiment [2] and in experiment [5] were 16.6 µM (active), 11.8 µM (active) and 14.8 µM (active), respectively. For the same molecule, the Potency entry in experiment [3] and in experiment [4] was “inactive” each time.

On to `CC(C[N+](C)(C)C)OC(N)=O` (stereo not given), for which the Potency entry in experiment [1], in experiment [2], in experiment [3], in experiment [4] and in experiment [5] was “inactive” throughout.

Consider `CC(C)(C)NCC(O)c1ccc(O)c(CO)c1` (stereo not given), for which the Potency result in experiment [1], in experiment [2], in experiment [3], in experiment [4] and in experiment [5] was “inactive” in each case.

As for `Cc1n[nH]c(C)c1Cc1sc2c(c1C(=O)N1C[C@H](O)CO1)c(=O)n(C)c(=O)n2CC(C)C`, the Potency result in experiment [1], in experiment [2], in experiment [3] and in experiment [4] was “inactive” in each case.

As to `COc1ccc([C@@H]2CC(=O)c3c(O)cc(O[C@@H]4O[C@H](CO[C@@H]5O[C@@H](C)[C@H](O)[C@@H](O)[C@@H]5O)[C@@H](O)[C@H](O)[C@@H]4O)cc3O2)cc1O`, the Potency result in experiment [1], in experiment [2], in experiment [3], in experiment [4] and in experiment [5] was “inactive” throughout.

Turning to `Nc1cccc(S(=O)(=O)N2CCCN(S(=O)(=O)c3ccc4c(c3)OCCO4)CC2)c1`, the Potency entry in experiment [1], in experiment [2], in experiment [3] and in experiment [4] was “inactive” throughout.

With `O=C(C=Cc1ccc(/C=C/C(=O)Nc2ccc(C3=NCCN3)cc2)cc1)Nc1ccc(C2=NCCN2)cc1`, the Potency result in experiment [1], in experiment [2], in experiment [3], in experiment [4] and in experiment [5] was “inactive” each time.
